From PubChem BioAssay AID492993 (Johns Hopkins Ion Channel Center, 2010) come the findings set out here.

The whole screen tested about 4,900 compounds, of which about 200 (4.1%) were called active.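 Rule for the calls: active = thallium signal drop more than 5 SD beyond the mean of the no-compound control wells, seen in both duplicate plates; inactive = the rest.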 Not all results are given here.

A word on the inhibition: it is the change of the read-out against control, counted positive when it falls.

Sequence of Inward rectifier potassium channel 2 (Mus musculus) (P35561 whole entry, looked up): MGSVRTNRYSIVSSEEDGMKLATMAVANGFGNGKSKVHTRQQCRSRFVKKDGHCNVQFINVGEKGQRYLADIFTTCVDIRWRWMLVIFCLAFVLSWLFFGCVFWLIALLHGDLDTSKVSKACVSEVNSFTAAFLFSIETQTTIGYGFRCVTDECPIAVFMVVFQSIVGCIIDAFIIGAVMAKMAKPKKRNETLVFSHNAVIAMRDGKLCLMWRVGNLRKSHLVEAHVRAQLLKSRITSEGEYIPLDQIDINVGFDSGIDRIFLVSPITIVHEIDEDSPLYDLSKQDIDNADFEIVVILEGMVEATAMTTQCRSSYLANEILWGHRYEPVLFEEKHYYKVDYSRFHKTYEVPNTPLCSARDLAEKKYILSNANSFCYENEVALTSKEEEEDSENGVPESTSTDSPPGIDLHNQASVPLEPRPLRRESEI

The experiment addresses Inward rectifier potassium channel 2 (Mus musculus) (UniProt P35561). Put plainly: mouse Kir2.1 channel inhibition, confirmation, selectivity assay for KCNK9 modulator project, cell-based, HEK293, thallium flux (AID 492993).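 For inhibition: signal is fluorescence rise after thallium addition divided by baseline fluorescence; plate controls were assay buffer only for no effect and full block by chlorpromazine control for full effect.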 The following applies: Kir2.1 cells, FluxOR thallium flux fluorescence, at 10 µM; hits give high values.
In the case of `O=C(COC(=O)c1c2c(nc3ccccc13)CCCC2)c1ccc(Br)s1`, the inhibition entry is “inactive”. As for `O=C(Cn1cc(C(=O)c2cccs2)c2ccccc21)NCc1cccs1`, the inhibition entry was “inactive”. For `O=C(NC1Cc2ccccc2C1)c1cc(COc2cccc(C(F)(F)F)c2)on1`, the inhibition entry was “inactive”. In the case of `Cc1cc(OC(C)C(=O)Nc2ccc(S(=O)(=O)Nc3onc(C)c3C)cc2)cc(C)c1Cl` (centres undefined) it was “inactive”.

Regarding `Cc1ccccc1CSCCNC(=O)c1ccc(N(C)S(=O)(=O)c2ccccc2)cc1`, the inhibition result is “inactive”. In the case of `CCCCCC(O)c1cccc(OCc2ccc3ccccc3n2)c1` (centres undefined) it was 70.5% (active); in that of `CCCC(=O)n1nc(NCc2ccc(OC)cc2)nc1NCc1ccc(OC)cc1`, “inactive”. Under `O=C(C[C@H]1C(=O)N(c2ccc(F)c(F)c2)C[C@@H]1Cc1ccccc1)Nc1ccccc1` stands “inactive”; under `Cc1ccc(-c2csc(NCCc3nc4cc(Cl)c(Cl)cc4n3CCOCCO)n2)cc1`, “inactive”; under `COc1cccc(NC(=S)N(CCc2c(C)[nH]c3ccccc23)Cc2ccco2)c1`, “inactive”. Under `O=c1cc(CN2CCN(c3cccc(Cl)c3)CC2)c2cc3c(cc2o1)CCCC3` stands “inactive”; under `Cc1ccc(SCC(=O)c2cc(C)c(OC(=S)N(C)C)c(C)c2)cc1`, “inactive”; under `CCOC(=O)C1=C(C)Nc2sc(C(=O)c3ccc(Br)cc3)c(N)c2C1c1ccc(C(=O)OC)cc1` (centres undefined), “inactive”. For `COc1cc(NC(=S)NCCSc2ccc(C)cc2)cc(OC)c1`, the inhibition entry is “inactive”.

With `COc1cccc(COC(=O)C2CCN(S(=O)(=O)c3ccc(Cl)cc3)CC2)c1OC`, the inhibition result is “inactive”. In the case of `CCn1cnc2scc(-c3ccc(C)c(C)c3)c2c1=O` it was “inactive”. In the case of `Cc1cc2ccccn2c1C(=O)c1cccc(F)c1`, the inhibition entry is “inactive”. Under `CCOc1ccc2[nH]c(=O)c(CN(Cc3nnnn3CCc3ccccc3)CC3CCCO3)cc2c1` (centres undefined) stands “inactive”. Turning to `COc1ccc(-c2n[nH]c3c2CN(C(=O)c2ccc(F)cc2)CC3)cc1`, the inhibition entry is “inactive”. For `Cc1cc(C)cc(OCC(=O)Nc2cc(NC(=O)COc3cc(C)cc(C)c3)cc(C(=O)O)c2)c1`, the inhibition entry is “inactive”. Under `CC(C)N(C(=O)CSc1nc(COc2ccccc2)nc2ccccc12)C(C)C` stands “inactive”; under `CCOC(=O)N1CCN(C(=O)COc2ccc3oc4c(c3c2)CCCC4)CC1`, “inactive”.

Turning to `COc1ccc(CCNC(=O)c2ccccc2OCc2ccccc2)cc1`, the inhibition was 54.5% (active).

As to `Cn1nc(-c2ccccc2)c(CSc2cccc(Cl)c2)c1Cl`, the inhibition entry is “inactive”. In the case of `O=C(CC(NC(=O)c1ccccc1)c1ccccc1)Nc1ccc(F)c(F)c1` (centres undefined) it was “inactive”; in that of `O=[N+]([O-])c1ccc(N2CCN(CC(O)COc3ccccc3)CC2)cc1` (centres undefined), “inactive”; in that of `Cc1cc(Cl)ccc1C(=O)C1CCCN(C(=O)CCN2CCCO2)C1` (centres undefined), “inactive”. For `Cc1ccc(CN(N=Nc2nonc2N)c2nonc2N)c(C)c1`, the inhibition entry was “inactive”. `Cc1csc(Nc2ccc(Cl)cc2)[n+]1-c1ccc(Cl)cc1`: the inhibition result was “inactive”. In the case of `COc1cccc(C(=O)NCCSc2ccc(Br)cc2)c1` it was “inactive”. In the case of `COc1ccc(C(=O)NN2C(=O)C3C(c4ccccc4)C=CC(c4ccccc4)C3C2=O)cc1` (centres undefined) it was “inactive”.

Regarding `CCC/C=C(\CCC)C(NC(=O)Cc1ccccc1)c1ccc(C(=O)OC)cc1` (centres undefined), the inhibition entry is “inactive”. In the case of `O=C(NNc1ccccc1Cl)C(O)(c1cccc(C(F)(F)F)c1)c1cccc(C(F)(F)F)c1` it was “inactive”; in that of `O=C(Nc1ccc2c(c1)CCC2)c1cccc(S(=O)(=O)Nc2ccccc2Cl)c1`, “inactive”. Under `COCCN(C(=S)Nc1cccc(Cl)c1C)C(C)c1ccco1` (centres undefined) stands “inactive”; under `Clc1ccc(COn2c(-c3ccc(Cl)cc3Cl)nc3ncccc32)cc1`, “inactive”; under `CC1(C)CC(=O)CC2(C1)NCC(c1ccccc1Cl)c1c2[nH]c2ccccc12` (centres undefined), “inactive”. On to `COc1cccc2sc(NNC(=O)c3nc4ccccc4s3)nc12`, for which the inhibition result was “inactive”. In the case of `CCCOc1ccc2c3c(c(=O)oc2c1OCCC)CCC3` it was “inactive”. As to `C=CCOc1ccc(/C=N/NC(=O)C(C)Sc2ccccn2)cc1OCC` (centres undefined), the inhibition result was “inactive”. As for `CCOc1ccccc1NC(=O)C1CCCN(S(=O)(=O)c2ccccc2)C1` (centres undefined), the inhibition entry was “inactive”. In the case of `Cc1cccc(NC(=O)c2sc3nc4c(c(-c5ccco5)c3c2N)CCC4)c1` it was “inactive”. For the compound `COc1ccc(-c2oc(/N=C/N3CCCC3)c(C#N)c2-c2ccc(OC)cc2)cc1`, the inhibition entry was “inactive”.

`FC(F)(F)c1cc(-c2ccco2)nc(NCc2ccc(Cl)cc2)n1`: the inhibition result is “inactive”. Under `CN(c1ccccc1)S(=O)(=O)c1cccc(NC(=O)Cc2c(F)cccc2Cl)c1` stands 28.5% (active). Under `Cc1cccc(NC(=O)N(Cc2cc3cc(C)cc(C)c3[nH]c2=O)CC2COCCO2)c1` (centres undefined) stands “inactive”. Under `c1ccc(C(c2ccccc2)N2CCN(Cc3nnnn3C3CCCCC3)CC2)cc1` stands “inactive”.

In the case of `O=C(NCc1ccccc1)C1=C[C@@H](C2CCCCC2)C[C@@H](OCc2ccc(CO)cc2)O1`, the inhibition entry is “inactive”. Under `CCC1(C)Cc2c(sc3[nH]c(=S)n(Cc4ccccc4)c(=O)c23)CO1` (centres undefined) stands “inactive”; under `Cc1onc(-c2ccc(Cl)cc2)c1-c1ccnn1S(=O)(=O)c1ccc(Cl)cc1`, “inactive”; under `Cc1nn(CC(=O)Nc2nc3ccccc3s2)c(C)c1[N+](=O)[O-]`, “inactive”. In the case of `O=C1N=C2SCCN2/C1=C\c1c(Cl)cccc1Cl` it was “inactive”; in that of `CCCSc1nc(NCc2ccco2)c2c3c(sc2n1)COC(C)(CC)C3` (centres undefined), “inactive”; in that of `O=C(COC(=O)c1ccccc1)Nc1ccccc1Sc1ccccc1`, “inactive”. In the case of `COc1cccc(-c2cc3nc4c(c(N5CCC6(CC5)OCCO6)n3n2)CCCC4)c1` it was “inactive”; in that of `CCOC(=O)Cc1cc(=O)[nH]c(=O)[nH]1`, “inactive”; in that of `CN(CCOc1ccccc1)C(=O)c1cc(COc2c(F)cccc2F)on1`, “inactive”.

With `O=C(CSCc1ccc(Cl)cc1)N1CCN(Cc2ccc3c(c2)OCO3)CC1`, the inhibition entry is “inactive”. In the case of `COc1ccc(OC)c(-c2csc(-c3cccs3)n2)c1` it was “inactive”; in that of `Cc1cccc2cc(CN(Cc3nnnn3Cc3ccccc3)C3CCCC3)c(=O)[nH]c12`, “inactive”.

Take `Cc1cc(C=O)c(C)n1-c1ccc(NC2CCCCC2)c([N+](=O)[O-])c1`: the inhibition result is “inactive”.

As for `CCOC(=O)C(C)Sc1nc2ccccc2c(=O)n1CC1CCCCC1` (centres undefined), the inhibition entry is “inactive”. Take `CCOc1ccccc1NC(=O)C12CC3CC(C1)CC(c1ccc(C)cc1)(C3)C2`: the inhibition entry was “inactive”. In the case of `CCCCN(Cc1ccccc1)C(=O)C1CCN(Cc2sccc2C)CC1` it was “inactive”.
